Assay results taken from the supplement of paper PMC12669032.
Unmarked numbers belong to inactive results.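 The calls were made as follows: active = AUC reduced over 20% with Padj below 0.05 in at least 2 of 3 replicates; inactive = otherwise.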

How the values were obtained:
Experiment in all cases: growth AUC relative to DMSO control (median of replicates) (fraction); higher = more growth (less inhibition), active = hit call of the paper
Details in all cases: 20 µM; 24 h
[1] = tested on: Akkermansia muciniphila
Procedure, shortened: (§1)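 For each compound at 20 µM (1% DMSO), gut bacterial monocultures seeded at OD600 0.05 grew anaerobically in mGAM at 37 °C in round-bottom 96-well plates. Hourly OD600 readings over 24 h gave growth curves whose minimum OD was set to 0. Area under these curves was normalised to the plate median of solvent-only wells, or to row and column medians on the industrial chemical plate. Values are medians of three biological replicates grown on separate days.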

[2] = tested on: Bacteroides caccae
Procedure, shortened: as §1

[3] = tested on: Bacteroides clarus
Procedure, shortened: as §1

[4] = tested on: Bacteroides dorei
Procedure, shortened: as §1

[5] = tested on: Bacteroides stercoris
Procedure, shortened: as §1

[6] = tested on: Bacteroides thetaiotaomicron
Procedure, shortened: as §1

[7] = tested on: Bacteroides uniformis
Procedure, shortened: as §1

[8] = tested on: Bifidobacterium longum subsp. longum
Procedure, shortened: as §1

[9] = tested on: Clostridium difficile
Procedure, shortened: as §1

[10] = tested on: Collinsella aerofaciens
Procedure, shortened: as §1

SMILES	growth AUC [1]	growth AUC [2]	growth AUC [3]	growth AUC [4]	growth AUC [5]	growth AUC [6]	growth AUC [7]	growth AUC [8]	growth AUC [9]	growth AUC [10]
CCCCCCC(C)OC(=O)COc1nc(F)c(Cl)c(N)c1Cl (stereo not given)	0.94	0.885	0.874	1	0.699	0.97	0.874	0.848	0.952	0.928
Cc1ccc2c(c1)[C@H](Nc1nc(N)nc(C(C)F)n1)[C@@H](C)C2 (stereo not given in full)	0.985	1	0.969	0.989	1.08	0.975	0.948	1.03	0.998	1.01
Cl.NCCO/C=C/[C@H](N)C(=O)O	1.02	0.952	1.08	1.03	1.16	1	1.01	1.05	1.02	1.03
COC(=O)C(C)Oc1ccc(Oc2ncc(C(F)(F)F)cc2Cl)cc1 (stereo not given)	1.11	0.968	0.977	0.964	0.912	0.992	0.886	1.02	0.98	0.954
Cc1nc(C(F)(F)F)c(C(=O)Nc2c(Br)cc(OC(F)(F)F)cc2Br)s1	1.05	0.984	0.98	0.946	1.06	0.945	0.986	1	1.03	1.01
COc1nc(OC)nc(C(=O)c2cccc(F)c2N(C)S(=O)(=O)C(F)F)n1	0.993	1	1	1	1.07	1.01	1.03	1.03	1.04	1.04
Nc1cc(Cl)nc(C(=O)O)c1Cl	1.11	1.01	1.04	0.971	1.15	1.03	1.02	1.06	0.952	0.997
CC(C)N(C(=O)C(=O)O)c1ccccc1	1.01	1.01	1.05	1.03	1.13	1.01	1.01	1.08	1.02	0.981
CC(CNC(=S)[S-])NC(=S)[S-].[Zn+2] (mixture of isomers)	1.05	0.937	1.02	1	1.12	1.01	1.03	0.975	1	0.999
CC(C)Nc1nc(N)nc(Cl)n1	0.991	1.03	1.03	1.01	1.07	1.04	1.01	1	1.03	1.02
O=C(O)CCCc1c[nH]c2ccccc12	1.13	1.01	1.01	0.776	0.994	0.971	0.979	1.01	1.01	0.954
CCC/C(=N\OCC(C)Oc1ccc(Cl)cc1)C1=C(O)CC(C2CCCSC2)CC1=O (stereo not given)	0.924	0.949	0.958	1	0.843	0.901	0.939	0.91	1.02	0.973
CC(C)CNC(=O)N1CCNC1=O	1.09	0.975	1.02	0.96	1.18	1.02	1.02	1.04	1.04	1.08
c1ccc(CNc2ncnc3nc[nH]c23)cc1	1.07	1.02	0.992	0.983	0.995	1.03	1.06	0.975	0.932	1
O=[N+]([O-])c1ccc2c(c1)Cc1ccccc1-2	0.896	0.995	1.01	0.991	0.981	0.985	1	1.06	0.992	1
COC(=O)c1cccc(C)c1S(=O)(=O)NC(=O)Nc1nc(OCC(F)(F)F)nc(N(C)C)n1	0.973	0.963	0.995	1.01	1.01	0.985	0.981	0.992	0.987	1.01
Br[C@@H]1CC[C@@H](Br)[C@@H](Br)CC[C@@H](Br)[C@@H](Br)CC[C@H]1Br	1.01	0.983	0.795 (active)	0.924	0.573 (active)	0.967	0.928	0.779 (active)	1.01	0.796 (active)
COc1cc(OC)nc(NC(=O)NS(=O)(=O)c2c(Cl)nc3ccccn23)n1	1.06	1.02	1	1.02	1.1	1	1.02	1.02	1	1.03
CC(C)N(C)S(=O)(=O)NC(=O)c1cc(-n2c(=O)cc(C(F)(F)F)[nH]c2=O)c(F)cc1Cl	0.971	0.993	0.983	0.967	1.1	1	1.03	0.962	0.982	0.953
CC(C)N(C(=O)C(=O)O)c1ccc(F)cc1	1.04	1.02	1.03	1.02	1.23	1.02	0.993	1.05	1.03	1.01
CC(C)CCCCCCc1ccc(O)cc1	0.981	1.03	1.03	1.01	0.923	0.992	0.965	1.03	1.07	0.979
CCNc1nc(NCC)nc(OC)n1	0.914	1.02	1.02	1	1.01	0.967	0.992	0.957	1	0.992
CON(C(=O)c1cc(C)oc1C)C1CCCCC1	0.96	1	1	1	1.04	0.972	0.997	1.03	0.972	1.03
CC1(C)C(=O)Oc2ccc(OS(C)(=O)=O)cc21	1.03	1.05	0.993	1.02	1.06	0.988	0.986	0.988	0.99	0.997
COc1cc(Cl)ccc1Oc1ccc(Cl)cc1Cl	1.03	0.902	0.933	0.948	0.93	0.984	0.98	0.872	1.01	1.01
CCCCC(CC)CN1C(=O)C2C(C1=O)[C@H]1C=C[C@@H]2C1 (mixture of isomers)	1.11	1	1.03	0.974	1.06	0.985	0.972	1.05	1.03	1.12
O=C(NCc1ncc(C(F)(F)F)cc1Cl)c1c(Cl)cccc1Cl	0.937	0.973	0.967	0.975	1.17	0.95	1.02	1.04	1	0.987
CCCC(C)(C)C(=O)Nc1ccc(Cl)cc1	0.942	1	1.01	1.02	1.01	0.946	0.955	0.98	0.999	1.02
CCN(Cc1c(F)cccc1Cl)c1c([N+](=O)[O-])cc(C(F)(F)F)cc1[N+](=O)[O-]	0.852	0.822	0.831	1.02	0.27 (active)	0.934	1.03	0.909	0.99	0.829
